Screening data: PubChem BioAssay, several laboratories
Rows were chosen to be rich in hits. Some 5.2% of all compounds tested hit in one or more screens of this group.
A3G deaminase: inhibitors of human APOBEC3G DNA deaminase; recombinant A3G, ssDNA deamination FAM/TAMRA fluorescence; inhibition, % at 20 µM; 330,000 tested, 0.28% active; AID 493012;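 active = inhibition of at least 40% at 20 µM, with no more than 30% in the related APOBEC3A deaminase screen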;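 note: plate controls were DMSO wells with A3G for no effect and wells lacking A3G enzyme for full effect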
Target sequence (Q9HC16 whole entry, looked up): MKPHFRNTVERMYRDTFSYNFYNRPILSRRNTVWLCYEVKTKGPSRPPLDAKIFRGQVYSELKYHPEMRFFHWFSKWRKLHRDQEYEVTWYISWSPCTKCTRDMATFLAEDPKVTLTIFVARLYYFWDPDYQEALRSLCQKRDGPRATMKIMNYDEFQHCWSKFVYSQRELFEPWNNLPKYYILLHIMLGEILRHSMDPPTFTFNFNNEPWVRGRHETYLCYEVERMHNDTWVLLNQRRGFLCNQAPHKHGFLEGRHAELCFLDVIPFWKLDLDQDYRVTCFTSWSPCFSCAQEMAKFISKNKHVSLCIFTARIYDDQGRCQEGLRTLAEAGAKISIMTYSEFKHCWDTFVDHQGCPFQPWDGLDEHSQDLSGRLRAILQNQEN
Yeast superoxide: caloric restriction mimetics inhibiting age-related superoxide in yeast. superoxide response (% of plate mean), % at 10 µM. S. cerevisiae aged cells, superoxide DHE fluorescence; stronger effect = lower value. 330,000 tested, 0.18% active;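 active = superoxide response under a set limit, about three screen SD below normal, cut at about 65% in these data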;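 note: yeast aged for seven days with compound at 30 °C before DHE staining; 100% = average MFI of all compound-treated wells on the plate with controls excluded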
PfM18AAP inh: PfM18AAP enzyme inhibition | recombinant PfM18AAP, H-Glu-NHMec fluorogenic cleavage | inhibition, % at 7.35 µM | 290,000 tested, 1.2% active | AID 1822;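 active = inhibition above the campaign mean inhibition over all tested compounds plus 3 SD, cut at about 28% in these data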;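 note: 0% = plate median of test compound wells and 100% = 2 mM ZnCl2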
NRP1-CendR mod: NRP-1/CendR interaction modulation | O14786 | FAM-RPARPAR peptide binding to NRP-1, fluorescence polarization | inhibition, % at 25 µM | 360,000 tested, 0.85% active | AID 602438;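 active = inhibition or corrected inhibition above about 18%, plus a signal ratio from 0.5 to 1.5, limit read from the data, passing the limit was not always enough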
APOBEC3A inh: blocks human APOBEC3A ssDNA deamination; recombinant A3A, FAM/TAMRA ssDNA deamination fluorescence; 330,000 tested, 0.41% active; AID 493011; inhibition, % at 20 µM;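 active = at least 40% inhibition at 20 µM here, with at most 30% in a related deaminase screen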;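 note: plate controls were A3A with DMSO for no effect and wells lacking A3A enzyme for full effect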
ALR H2O2 inh: human ALR oxidase inhibition via reduced H2O2. purified ALR, DTT oxidation, H2O2 HRP-luminol luminescence. P55789. 290,000 tested, 3.8% active. inhibition, % (concentration not given with the values). AID 485317;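 active = mean replicate inhibition above about 79%, with every replicate also reaching it, limit read from the data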
Target sequence (P55789 whole entry, looked up): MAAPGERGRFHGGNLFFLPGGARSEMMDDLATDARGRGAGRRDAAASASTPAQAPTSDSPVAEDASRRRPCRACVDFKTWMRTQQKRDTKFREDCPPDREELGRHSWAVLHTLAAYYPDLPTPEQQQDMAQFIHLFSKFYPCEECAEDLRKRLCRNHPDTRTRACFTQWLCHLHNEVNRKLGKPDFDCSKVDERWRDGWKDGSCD
The depositor's hits bear a star; nt = not tested or not shown.

SMILES | A3G deaminase | Yeast superoxide | PfM18AAP inh | NRP1-CendR mod | APOBEC3A inh | ALR H2O2 inh
CCOC(=O)/C=C/[C@H]1Cc2ccccc2CO1 | -7 | 112 | nt | 7 | -1 | 2
CCCCCCN1C=C/C(=C\C=C(C#N)C#N)c2ccccc21 | 5 | 101 | -3 | -34 | 8 | 2
CN1CCCC(CN2c3ccccc3Sc3ccccc32)C1 (stereo not given) | -1 | 101 | 10 | 1 | 0 | 99*
O=C1NC(c2ccccc2)=C(c2nc3ccccc3s2)C(c2ccccc2)N1 (stereo not given) | -2 | 105 | 11 | 3 | 2 | -2
COc1ccc(/C=C2\Oc3cc(OCC(=O)N4CCC(C(=O)O)CC4)ccc3C2=O)c(OC)c1OC | -7 | 119 | 1 | -11 | -2 | 91*
Cc1cccc(/C=N\Nc2nnc(-c3ccccc3)c(=O)[nH]2)c1 | -8 | 93 | -7 | -2 | -1 | 4
CCCn1cnc2cc(NCc3cccc(OC)c3)ccc21 | -4 | 95 | 14 | 11 | -5 | 95*
Oc1ccc(/C=N\Nc2cc(N3CCOCC3)nc(N3CCOCC3)n2)c(O)c1 | -2 | 89 | 26 | -17 | -1 | 85*
CC(OC(=O)C1CCN(S(=O)(=O)c2ccccc2)CC1)C(=O)Nc1ncc(Cl)cc1Cl (stereo not given) | 3 | 110 | 0 | -2 | 3 | -2
CCN(CC)c1ccc(/C=N/NC(=O)Cc2cccs2)cc1 | -8 | 92 | 5 | -1 | -3 | 69
O=C(O)CCNc1ccc2c(c1)OCCO2 | -3 | 96 | 16 | 46* | -19 | 50
CN1c2cccc3cccc(c23)N(C)C1(C)C | 2 | 100 | 10 | -5 | -1 | 87*
Oc1ccc(/C=C/c2cnccn2)cc1 | -2 | 94 | 0 | 3 | 0 | 83*
Cc1ccccc1Cn1nnc(-c2ccc(F)cc2)n1 | -1 | 116 | -7 | 8 | 2 | 93*
CC(c1n[nH]c(=S)n1-c1ccc(F)cc1)N1CCCCC1 (stereo not given) | -10 | 97 | 23 | 2 | 0 | 91*
C=CCn1sc(=N)c(C#N)c1N | 0 | 86 | 1 | -92 | 0 | 99*
Cc1cccc(Nc2c3c(nc4ccccc24)CCC3)c1 | -4 | 98 | -1 | -1 | -1 | 63
O=C(CSc1nncn1-c1ccccc1F)NC1CCCCC1 | -1 | 106 | nt | -14 | 2 | -1
NC(=S)NNc1c(F)c(F)c(F)c(F)c1F | -1 | 105 | 15 | -4 | -5 | 98*
Cc1cc(NC(=O)COC(=O)c2cc(S(=O)(=O)N(C)C)ccc2Cl)no1 | -8 | 103 | nt | 29* | -3 | 4
O=C(NNc1ccc(F)cc1)c1c(F)cccc1Cl | -2 | 81 | 30* | -2 | -3 | 0
Cc1cc(O)ccc1Nc1nc(-c2cccs2)cs1 | -1 | 95 | 11 | -12 | -2 | 88*
Cc1ccc(CN2CCSc3ccc(C(=O)N4CCOCC4)cc32)cc1 | -4 | 99 | 2 | 3 | -3 | 99*
C/C(CC(=O)Nc1ccc(N(C)C)cc1)=N\NC(=O)c1ccc([N+](=O)[O-])cc1Cl | -5 | 131 | 13 | 2 | -10 | 100*
COc1ccccc1NC(=O)CSc1nc(O)cc(=O)n1-c1ccccc1OC | -5 | 102 | 13 | 21 | -3 | 3
SMILES | A3G deaminase | Yeast superoxide | PfM18AAP inh | NRP1-CendR mod | APOBEC3A inh | ALR H2O2 inh
Cc1csc(NC(=O)CSc2nc3ccccc3c(=O)[nH]2)n1 | 0 | 100 | 4 | 9 | -1 | 99*
CCC(=O)Nc1nc2nc(-c3ccccc3)cc(-c3ccccc3)n2n1 | -4 | 105 | 7 | 21* | 1 | -10
CCOc1cc(/C=N/NC(=O)c2cccnc2)ccc1O | 0 | 107 | 2 | -1 | 0 | nt
O=C(NC(Cc1ccccc1)C(=O)O)/C(=C\c1ccc([N+](=O)[O-])cc1)NC(=O)c1ccco1 (stereo not given) | 0 | 97 | 7 | -2 | 3 | -3
O=C(CSc1nc(=O)n(CCCN2CCOCC2)c2c1CCCC2)Nc1ccc(F)cc1F | 0 | 86 | nt | -9 | 2 | -6
Cc1cccc(C(=O)Nc2cccc(OCC(=O)O)c2)c1 | -2 | 93 | -2 | 4 | 0 | -2
N#C/C(=C\c1ccccc1)C(=O)N1CCC(C(N)=O)CC1 | -7 | 92 | -2 | 0 | -4 | nt
COc1ccccc1-c1nnc(SCC(=O)NC2CCS(=O)(=O)C2)n1N (stereo not given) | -8 | 95 | 2 | 22* | 1 | -2
COc1ccc(-n2c(C)cc3cc(OC(C)=O)ccc32)cc1 | -3 | 101 | -8 | -15 | -5 | -26
CCOC(=O)c1ccc(NC(=O)CN2C(=O)C(CC)SC(CC)C2=O)cc1 (stereo not given) | 0 | 103 | 2 | 3 | 3 | -18
CCOc1ccc(-n2c(SCC(=O)NCc3ccco3)nnc2-c2c[nH]c3ccccc23)cc1 | 4 | 109 | 4 | -29 | -4 | nt
O=C(O)Cn1c(=O)c2c3c(sc2n(Cc2ccc(Cl)cc2Cl)c1=O)CCCC3 | nt | 99 | 2 | -3 | nt | 76*
Cc1ccccc1NC(=O)CSc1nc(O)cc(=O)n1C | -7 | 87 | 3 | -5 | -5 | 99*
O=C(NCCN1CCN(Cc2ccccc2)CC1)c1ccc(CS(=O)(=O)c2c(Cl)cccc2Cl)o1 | nt | nt | nt | 5 | nt | nt
CCOC(=O)c1c(CN2CCN(C)CC2)n(-c2ccccc2)c2cc(Br)c(O)cc12 | -3 | 104 | 6 | -2 | -1 | 79*
Fc1cccc(Cl)c1CNn1cn[nH]c1=S | 23 | 96 | 19 | 2 | -2 | 82*
COC(=O)C1=C(C(=O)c2ccccc2)C(c2ccccc2)n2nnnc2N1 (stereo not given) | 3 | 113 | 17 | -6 | 2 | 4
CCC1CCCCN1S(=O)(=O)c1ccc(S(=O)(=O)N(Cc2cccs2)C2CC2)cc1 (stereo not given) | 1 | 94 | -4 | 9 | 0 | -1
Cc1cc(Cl)c2cc3ccccc3cc2n1 | -6 | 113 | -7 | 4 | -2 | nt
COc1ccc(CC(=O)NCC(=O)N=Nc2c(O)[nH]c3ccccc23)cc1 | 2 | 100 | 8 | 2 | 2 | 1
CN1C2CCC1CC(OC(=O)c1c[nH]c3ccccc13)C2 (stereo not given) | 0 | 87 | -6 | 1 | 5 | -6
O=C(/C=C/c1ccccc1)c1ccccn1 | -5 | 100 | 4 | 37* | 1 | -5
COC(OC)c1ccnc(-c2ccc(OC(=O)c3ccc(F)cc3)cc2)n1 | -10 | 127 | -2 | 11 | 2 | -1
CN1/C(=C\C(=O)COC(=O)c2ccc([N+](=O)[O-])o2)C(C)(C)c2ccccc21 | -6 | 111 | 1 | 5 | -1 | -215
